This is part of a sample that, as a whole, favours compounds with a hit. Of some 83,000 tested, about 20% had one in any assay.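 Activity criterion: percent growth below 10, measured after cells in 96-well plates were exposed to a single compound concentration for 48 hours.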 A number with no mark means an inactive call. Calls of active or inactive are those of the source.
How the values were obtained:
Assay in all cases: NCI-60 one-dose screen, 48 h (100 = growth as untreated, 0 = no growth, -100 = all killed)
Conditions in all cases: 10 µM unless noted
NCI-H23 lung = test system: NCI-H23 lung
NCI-H322M lung = test system: NCI-H322M lung
HOP-62 NSCLC = test system: HOP-62 NSCLC
NCI-H460 lung = test system: NCI-H460 lung
HOP-92 NSCLC = test system: HOP-92 NSCLC
NCI-H522 lung = test system: NCI-H522 lung
A549/ATCC NSCLC = test system: A549/ATCC NSCLC
786-0 renal = test system: 786-0 renal
COLO 205 colon = test system: COLO 205 colon
DU-145 prostate = test system: DU-145 prostate
K-562 leukemia = test system: K-562 leukemia
MALME-3M melanoma = test system: MALME-3M melanoma
MDA-MB-231 breast = test system: MDA-MB-231 breast
RXF 393 renal = test system: RXF 393 renal
SF-268 CNS = test system: SF-268 CNS
SF-295 CNS = test system: SF-295 CNS
SF-539 CNS = test system: SF-539 CNS
UACC-257 melanoma = test system: UACC-257 melanoma
M14 melanoma = test system: M14 melanoma
HCT-15 colon = test system: HCT-15 colon

SMILES | growth (NCI-H23 lung) | growth (NCI-H322M lung) | growth (HOP-62 NSCLC) | growth (NCI-H460 lung) | growth (HOP-92 NSCLC) | growth (NCI-H522 lung) | growth (A549/ATCC NSCLC) | growth (786-0 renal) | growth (COLO 205 colon) | growth (DU-145 prostate) | growth (K-562 leukemia) | growth (MALME-3M melanoma) | growth (MDA-MB-231 breast) | growth (RXF 393 renal) | growth (SF-268 CNS) | growth (SF-295 CNS) | growth (SF-539 CNS) | growth (UACC-257 melanoma) | growth (M14 melanoma) | growth (HCT-15 colon)
N#C/C(=C1\SC(=O)CN1c1ccccc1)c1nc2ccccc2s1 | 75.8% | 102% | 94.4% | 97.1% | 102% | 80.5% | 97% | 102% | 103% | 99.7% | 82.8% | 99.3% | 85.5% | 105% | 103% | 84.2% | 97.6% | 97% | 91.2% | 95.8%
CN(C)CCNc1cc(-c2ccccc2)nc2ccccc12 | -32.9% (active) | 8.29% (active) | -65.4% (active) | 0.75% (active) | -68.6% (active) | -90.6% (active) | -53.8% (active) | -79.2% (active) | -73.7% (active) | -62.1% (active) | 0.508% (active) | -77.3% (active) | -33.7% (active) | -91.1% (active) | -53.3% (active) | -71.5% (active) | -74.4% (active) | -74.5% (active) | -20.4% (active) | 6.92% (active)
COc1cc(C(=O)NN=C2c3ccccc3-c3ccccc32)cc(OC)c1OC | 62% | 54% | 36.6% | 11.2% | 42.4% | 15% | 43.6% | 41.9% | 2.88% (active) | 49.7% | 13.9% | 44.4% | 49.1% | 16.7% | 45.1% | -0.172% (active) | 4.99% (active) | 38.1% | 17.6% | 27.2%
C=C[C@@H]1CCC/C=C/[C@@H]2C[C@H](O)C[C@H]2[C@H](O)/C=C/C(=O)O1 | 5.64% (active) | 38.3% | 19.2% | 13.5% | 25.5% | -24.5% (active) | 22.6% | -12.9% (active) | -78.4% (active) | 21.1% | 11.4% | -12.5% (active) | -47.9% (active) | -5.1% (active) | 8.16% (active) | 14.6% | 30.3% | 33.5% | 21% | 11.6%
COc1ccc(-c2nsc3c2NC(=O)CC3c2cccc(OC)c2)cc1 (stereo not given) | 43.3% | 57% | 39.1% | 17.6% | 49.9% | 25.5% | 37.1% | 49.6% | -11.7% (active) | 13.7% | 18.9% | 41.5% | 73.3% | 16.8% | 62.3% | 15.5% | 13% | 74.7% | 28.6% | 26.4%
COc1ccc(Cn2c(Br)c3c(c2Br)-c2nc(NC(=O)c4ccc(OC)cc4)sc2CC3)cc1 | 81.3% | 56.4% | 68.6% | 77.4% | 50.6% | 72% | 79.7% | 61.8% | 103% | 78% | 79.2% | 4.4% (active) | 52.6% | 57% | 72% | 57.7% | 52.1% | 78.5% | 80.4% | 92.8%
O=C(Nc1ccc(Cl)cc1F)c1cc(Br)ccc1O | 4.02% (active) | 7.3% (active) | 1.76% (active) | 4.27% (active) | -12.8% (active) | -12.9% (active) | 7.61% (active) | 3.02% (active) | 51.5% | 17.2% | 8.83% (active) | -16.9% (active) | -26.1% (active) | 7.94% (active) | 13.6% | -48.3% (active) | 7.34% (active) | -15.8% (active) | 8.91% (active) | 4.84% (active)
CCN1C(=O)N(CC)C2C1NC(=S)N2/N=C/C=C/c1ccccc1OC (stereo not given) | 24.3% | 43.9% | 44.4% | 5.86% (active) | 18.4% | 4.46% (active) | 22.5% | 20.2% | -46.2% (active) | 9.85% (active) | 9.29% (active) | 55.1% | 13.3% | 35.3% | 26.7% | 11.1% | -8.21% (active) | 71.9% | 7.43% (active) | 9.07% (active)
CN1C(=O)N(C)C2C1NN=c1s/c(=C\c3c[nH]c4ccccc34)c(=O)n12 (stereo not given) | 38.7% | 50.4% | 49.2% | 1.56% (active) | 114% | 11.5% | 24.3% | 23.4% | -53.4% (active) | 5.09% (active) | 8.94% (active) | 60.6% | 34.7% | 44.5% | 39.1% | 12.8% | 2.32% (active) | 79.5% | 12.3% | 11.8%
CN1C(=O)N(C)C2C1NN=c1s/c(=C\c3ccc(Cl)cc3Cl)c(=O)n12 (stereo not given) | 29% | 38.3% | 54.3% | 3.01% (active) | 97.6% | 17.5% | 25.1% | 24% | 1.82% (active) | 5.98% (active) | 7.76% (active) | 62.4% | 30.4% | 16.2% | 31.6% | 17.4% | 1.09% (active) | 75.8% | 7.37% (active) | 15.8%
O=C(Nc1ccc(N2CCNCC2)cn1)c1[nH]ncc1Nc1ncnc2sc3c(c12)CCC3 | 10.7% | 63.8% | 76.2% | -59.2% (active) | 37.9% | 35.9% | -51.7% (active) | -85.5% (active) | 22.8% | -52.1% (active) | -65.2% (active) | -47.7% (active) | -48.9% (active) | 18.6% | 37.8% | 104% | -51% (active) | 67.8% | -60.7% (active) | -85.6% (active)
NC(CCc1nc2ccccc2c(=O)[nH]1)C(=O)O (stereo not given) | 105% | 97.8% | 103% | 108% | 108% | 91.7% | 105% | 101% | 115% | 120% | 96.7% | 104% | 103% | 115% | 106% | 104% | 105% | 105% | 105% | 101%
NC(=O)CSc1nc(-c2ccc(F)cc2)cc(-c2ccco2)n1 | 98.7% | 99.9% | 108% | 110% | 101% | 94.5% | 104% | 105% | 111% | 111% | 103% | 110% | 98.3% | 118% | 104% | 102% | 110% | 109% | 98% | 107%
COc1ccc(N(C)c2nc(N)nc3sc4c(c23)CCCC4)cc1 | 19.3% | 52.6% | 28.3% | 3.58% (active) | 36.5% | -13.7% (active) | 15.4% | 26.4% | -60.3% (active) | 0.729% (active) | 7.85% (active) | 50.1% | 25.5% | 46.6% | 30% | 14.5% | -6.54% (active) | 39% | 1.13% (active) | 4.87% (active)
O=c1[nH]nnc2c1ncn2C1OC(CO)C(O)C1O (stereo not given) | 63.3% | 71.1% | 66.7% | 33.1% | 35.7% | 58% | 49.7% | 54.4% | 34.4% | 26.8% | 31.5% | 57.5% | 55.2% | 80.7% | 67.6% | 20.2% | 67.2% | 65.2% | 36.2% | 66.5%
CCOC(=O)C1=C(C)N=c2s/c(=C\c3cc(Cl)ccc3O)c(=O)n2C1c1ccc(OC)cc1 (stereo not given) | 88.1% | 104% | 110% | 91.6% | 69.2% | 81% | 94.9% | 94.6% | 101% | 107% | 73.8% | 109% | 95.1% | 80.9% | 107% | 111% | 118% | 101% | 88.4% | 98.6%

— PubChem BioAssay (NCI)
